Source: PubChem BioAssay AID1159580 (chemical genetic matrix, 2015)
The whole screen tested about 5,500 compounds, of which about 2,000 (36%) were called active. Another 18% or so got no clear call; they are omitted. Cut-off read from the data, not from the text of the source: active = normalized growth mostly below about 0.91 (no sharp cut-off); inconclusive = no clear call, values can overlap the other calls; inactive = mostly above about 0.92. Some of the results follow.

Assay: chemical genetic growth profiling, strain panel (AID 1159580);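 note: tested at 20 µM; growth read once vehicle control cultures reached saturation at 30 °C; 1 = growth at the plate median or of vehicle wells; lower values mean less growth of the strain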
Details: growth OD
[1] = S. cerevisiae deletion strains, locus YAR019C, strain CDC15, stronger effect = lower value
[2] = S. cerevisiae deletion strains, locus YBL105C, strain PKC1, stronger effect = lower value
[3] = S. cerevisiae deletion strains, locus YBR135W, strain CKS1, stronger effect = lower value
[4] = S. cerevisiae deletion strains, locus YBR136W, strain MEC1, stronger effect = lower value
[5] = S. cerevisiae deletion strains, locus YBR160W, strain CDC28, stronger effect = lower value
[6] = S. cerevisiae deletion strains, locus YDL017W, strain CDC7, stronger effect = lower value
[7] = S. cerevisiae deletion strains, locus YDL028C, strain MPS1, stronger effect = lower value
[8] = S. cerevisiae deletion strains, locus YDL101C, strain DUN1, stronger effect = lower value
[9] = S. cerevisiae deletion strains, locus YDL108W, strain KIN28, stronger effect = lower value
[10] = S. cerevisiae deletion strains, locus YDL132W, strain cdc53, stronger effect = lower value
[11] = S. cerevisiae deletion strains, locus YDL214C, strain PRR2, stronger effect = lower value
[12] = S. cerevisiae deletion strains, locus YDR052C, strain DBF4, stronger effect = lower value
[13] = S. cerevisiae deletion strains, locus YDR054C, strain cdc34, stronger effect = lower value
[14] = S. cerevisiae deletion strains, locus YDR226W, strain ADK1, stronger effect = lower value
[15] = S. cerevisiae deletion strains, locus YDR477W, strain SNF1, stronger effect = lower value
[16] = S. cerevisiae deletion strains, locus YER123W, strain YCK3, stronger effect = lower value
[17] = S. cerevisiae deletion strains, locus YER133W, strain GLC7, stronger effect = lower value
[18] = S. cerevisiae deletion strains, locus YFL009W, strain cdc4, stronger effect = lower value
[19] = S. cerevisiae deletion strains, locus YFL029C, strain CAK1, stronger effect = lower value
[20] = S. cerevisiae deletion strains, locus YFR003C, strain YPI1, stronger effect = lower value
[21] = S. cerevisiae deletion strains, locus YFR019W, strain FAB1, stronger effect = lower value
[22] = S. cerevisiae deletion strains, locus YFR028C, strain CDC14, stronger effect = lower value
[23] = S. cerevisiae deletion strains, locus YGR040W, strain KSS1, stronger effect = lower value
[24] = S. cerevisiae deletion strains, locus YGR052W, strain FMP48, stronger effect = lower value
[25] = S. cerevisiae deletion strains, locus YGR092W, strain DBF2, stronger effect = lower value
[26] = S. cerevisiae deletion strains, locus YHR030C, strain SLT2, stronger effect = lower value
[27] = S. cerevisiae deletion strains, locus YHR079C, strain IRE1, stronger effect = lower value
[28] = S. cerevisiae deletion strains, locus YHR082C, strain KSP1, stronger effect = lower value
[29] = S. cerevisiae deletion strains, locus YHR205W, strain SCH9, stronger effect = lower value
[30] = S. cerevisiae deletion strains, locus YIL147C, strain SLN1, stronger effect = lower value
[31] = S. cerevisiae deletion strains, locus YJL095W, strain BCK1, stronger effect = lower value
[32] = S. cerevisiae deletion strains, locus YJL128C, strain PBS2, stronger effect = lower value
[33] = S. cerevisiae deletion strains, locus YJL157C, strain FAR1, stronger effect = lower value
[34] = S. cerevisiae deletion strains, locus YJR016C, strain ILV3, stronger effect = lower value
[35] = S. cerevisiae deletion strains, locus YJR066W, strain TOR1 (second series), stronger effect = lower value
[36] = S. cerevisiae deletion strains, locus YJR066W, strain TOR1, stronger effect = lower value
[37] = S. cerevisiae deletion strains, locus YKL048C, strain ELM1, stronger effect = lower value
[38] = S. cerevisiae deletion strains, locus YKL067W, strain YNK1, stronger effect = lower value
[39] = S. cerevisiae deletion strains, locus YKL101W, strain HSL1, stronger effect = lower value
[40] = S. cerevisiae deletion strains, locus YKL193C, strain SDS22, stronger effect = lower value
[41] = S. cerevisiae deletion strains, locus YKL203C, strain TOR2, stronger effect = lower value
[42] = S. cerevisiae deletion strains, locus YLR113W, strain HOG1, stronger effect = lower value
[43] = S. cerevisiae deletion strains, locus YLR133W, strain CKI1, stronger effect = lower value
[44] = S. cerevisiae deletion strains, locus YLR403W, strain SFP1, stronger effect = lower value
[45] = S. cerevisiae deletion strains, locus YML070W, strain DAK1, stronger effect = lower value
[46] = S. cerevisiae deletion strains, locus YMR001C, strain CDC5, stronger effect = lower value
[47] = S. cerevisiae deletion strains, locus YMR205C, strain PFK2 (second series), stronger effect = lower value
[48] = S. cerevisiae deletion strains, locus YMR277W, strain FCP1, stronger effect = lower value
[49] = S. cerevisiae deletion strains, locus YNL006W, strain LST8, stronger effect = lower value
[50] = S. cerevisiae deletion strains, locus YNL020C, strain ARK1, stronger effect = lower value
[51] = S. cerevisiae deletion strains, locus YNL161W, strain CBK1, stronger effect = lower value
[52] = S. cerevisiae deletion strains, locus YNL183C, strain NPR1, stronger effect = lower value
[53] = S. cerevisiae deletion strains, locus YNL207W, strain RIO2, stronger effect = lower value
[54] = S. cerevisiae deletion strains, locus YNL222W, strain SSU72, stronger effect = lower value
[55] = S. cerevisiae deletion strains, locus YNL307C, strain MCK1 (second series), stronger effect = lower value
[56] = S. cerevisiae deletion strains, locus YOL078W, strain AVO1, stronger effect = lower value
[57] = S. cerevisiae deletion strains, locus YOL136C, strain PFK27, stronger effect = lower value
[58] = S. cerevisiae deletion strains, locus YOR061W, strain CKA2, stronger effect = lower value
[59] = S. cerevisiae deletion strains, locus YOR119C, strain RIO1, stronger effect = lower value
[60] = S. cerevisiae deletion strains, locus YOR231W, strain MKK1, stronger effect = lower value
[61] = S. cerevisiae deletion strains, locus YOR329C, strain SCD5, stronger effect = lower value
[62] = S. cerevisiae deletion strains, locus YPL031C, strain PHO85, stronger effect = lower value
[63] = S. cerevisiae deletion strains, locus YPL153C, strain RAD53, stronger effect = lower value
[64] = S. cerevisiae deletion strains, locus YPL204W, strain HRR25, stronger effect = lower value
[65] = S. cerevisiae deletion strains, locus YPL209C, strain IPL1, stronger effect = lower value
[66] = S. cerevisiae deletion strains, locus YPL256C, strain CLN2, stronger effect = lower value
[67] = S. cerevisiae deletion strains, locus YPR025C, strain CCL1, stronger effect = lower value
[68] = S. cerevisiae deletion strains, locus YPR106W, strain ISR1, stronger effect = lower value
[69] = S. cerevisiae deletion strains, locus YPR111W, strain DBF20, stronger effect = lower value
[70] = S. cerevisiae deletion strains, strain NNK1, stronger effect = lower value
[71] = S. cerevisiae deletion strains, strain TSCII, stronger effect = lower value

Measured: normalized growth

Cn1nccc1-c1cc(Cl)cc(Cl)c1O
active: [17] 0.687 | [26] 0.617 | [42] 0.571 | [66] 0.718
inactive: [1] 0.955 | [2] 0.959 | [3] 0.963 | [4] 0.959 | [5] 0.969 | [6] 0.962 | [7] 0.964 | [8] 0.964 | [9] 0.967 | [10] 0.966 | [11] 0.799 | [12] 0.971 | [13] 0.969 | [14] 0.981 | [15] 0.731 | [16] 0.739 | [18] 0.982 | [19] 0.952 | [20] 0.961 | [21] 0.869 | [22] 0.975 | [23] 0.745 | [24] 0.742 | [25] 0.722 | [27] 0.698 | [28] 0.748 | [29] 0.787 | [30] 0.96 | [31] 0.676 | [32] 0.917 | [33] 0.749 | [34] 0.962 | [35] 0.673 | [36] 0.686 | [37] 0.908 | [38] 0.817 | [39] 0.835 | [40] 0.934 | [41] 0.798 | [43] 0.825 | [44] 0.678 | [45] 0.719 | [46] 0.947 | [47] 0.795 | [48] 0.934 | [49] 0.968 | [50] 0.819 | [51] 0.956 | [52] 0.757 | [53] 0.948 | [54] 0.964 | [55] 0.798 | [56] 0.95 | [57] 0.773 | [58] 0.744 | [59] 0.798 | [60] 0.795 | [61] 0.963 | [62] 0.704 | [63] 0.718 | [64] 0.685 | [65] 0.965 | [67] 0.961 | [68] 0.948 | [69] 0.952 | [70] 0.96 | [71] 0.947

O=S(=O)(NCc1ccc(C(F)(F)F)cc1)c1cccc(C(F)(F)F)c1
inactive: [1] 0.985 | [2] 0.986 | [3] 0.982 | [4] 0.985 | [5] 0.988 | [6] 0.989 | [7] 0.98 | [8] 0.987 | [9] 0.983 | [10] 0.973 | [11] 0.945 | [12] 0.987 | [13] 0.985 | [14] 0.99 | [15] 0.956 | [16] 0.908 | [17] 0.948 | [18] 0.974 | [19] 0.977 | [20] 0.983 | [21] 0.981 | [22] 0.983 | [23] 0.958 | [24] 0.97 | [25] 0.942 | [26] 0.883 | [27] 0.886 | [28] 1.04 | [29] 0.943 | [30] 0.984 | [31] 0.869 | [32] 0.917 | [33] 0.954 | [34] 0.984 | [35] 0.922 | [36] 1.02 | [37] 0.976 | [38] 0.96 | [39] 0.936 | [40] 0.983 | [41] 1.01 | [43] 0.976 | [44] 0.971 | [45] 0.921 | [46] 0.987 | [47] 0.948 | [48] 0.984 | [49] 0.98 | [50] 0.964 | [51] 0.985 | [52] 1.04 | [53] 0.987 | [54] 0.983 | [55] 0.954 | [56] 0.987 | [57] 0.916 | [58] 0.987 | [59] 1.02 | [60] 0.952 | [61] 0.987 | [62] 0.95 | [63] 0.937 | [64] 0.918 | [65] 0.986 | [66] 0.885 | [67] 0.981 | [68] 0.979 | [69] 0.97 | [70] 0.984 | [71] 0.995
active: [42] 0.802

O=S(=O)(c1ccc(Cl)cc1)c1cc(C(F)(F)F)cc(C(F)(F)F)c1
inactive: S. cerevisiae deletion strains, locus YAL013W, strain DEP1, stronger effect = lower value 0.978 | S. cerevisiae deletion strains, locus YBR229C, strain ROT2, stronger effect = lower value 0.983 | S. cerevisiae deletion strains, locus YCL061C, strain MRC1, stronger effect = lower value 1 | [8] 1.01 | S. cerevisiae deletion strains, locus YDR150W, strain NUM1, stronger effect = lower value 1.01 | S. cerevisiae deletion strains, locus YEL061C, strain CIN8, stronger effect = lower value 0.963 | S. cerevisiae deletion strains, locus YGR078C, strain PAC10, stronger effect = lower value 0.988 | S. cerevisiae deletion strains, locus YGR229C, strain SMI1, stronger effect = lower value 0.98 | [26] 0.988 | S. cerevisiae deletion strains, locus YHR087W, strain rtc3, stronger effect = lower value 0.986 | S. cerevisiae deletion strains, locus YJL187C, strain SWE1, stronger effect = lower value 0.984 | S. cerevisiae deletion strains, locus YJR043C, strain POL32, stronger effect = lower value 0.989 | S. cerevisiae deletion strains, locus YJR075W, strain HOC1, stronger effect = lower value 0.957 | S. cerevisiae deletion strains, locus YLR039C, strain RIC1, stronger effect = lower value 0.954 | S. cerevisiae deletion strains, locus YLR058C, strain SHM2 (second series), stronger effect = lower value 0.987 | S. cerevisiae deletion strains, locus YLR085C, strain ARP6, stronger effect = lower value 0.935 | S. cerevisiae deletion strains, locus YLR262C, strain YPT6, stronger effect = lower value 0.964 | S. cerevisiae deletion strains, locus YML094W, strain GIM5, stronger effect = lower value 0.978 | S. cerevisiae deletion strains, locus YMR219W, strain ESC1, stronger effect = lower value 0.974 | S. cerevisiae deletion strains, locus YMR263W, strain SAP30, stronger effect = lower value 1 | S. cerevisiae deletion strains, locus YNL128W, strain TEP1, stronger effect = lower value 0.972 | S. cerevisiae deletion strains, locus YNL153C, strain GIM3, stronger effect = lower value 1.01 | S. cerevisiae deletion strains, locus YNL298W, strain CLA4 (second series), stronger effect = lower value 1.03 | S. cerevisiae deletion strains, locus YNL322C, strain KRE1, stronger effect = lower value 0.952 | S. cerevisiae deletion strains, locus YNR030W, strain Alg12, stronger effect = lower value 0.955 | S. cerevisiae deletion strains, locus YOL006C, strain TOP1, stronger effect = lower value 0.97 | S. cerevisiae deletion strains, locus YPL055C, strain LGE1, stronger effect = lower value 1.03 | S. cerevisiae deletion strains, locus YPL241C, strain CIN2, stronger effect = lower value 0.992 | S. cerevisiae deletion strains, locus YPR135W, strain CTF4, stronger effect = lower value 1.08 | S. cerevisiae strains, strain wild type, stronger effect = lower value 0.976
